TMEM16A inh: mouse TMEM16A channel inhibition, primary screen. normalized B-score (activity score, 25-100; higher = stronger inhibition) at 10 µM. 1.2% of 310,000 active. HEK293 TMEM16A/YFP iodide influx fluorescence, ionomycin. AID 588511. Q8BHY3;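 active = ratio plate-corrected score three or more library SD toward inhibition, starting fluorescence score within five deviations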;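 note: score derived from kinetic fluorescence span divided by baseline fluorescence per well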
CHT allo act: human CHT allosteric activation | B-score at 10 µM | 0.49% of 310,000 active | Q9GZV3 | CHT-expressing cells, membrane potential dye, choline EC20; stronger effect = higher value; LV-AA mutant CHT in HEK293 cells;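 active = initial fluorescence not abnormally high and integrated response B-score, plate-corrected, over 3 SD above library mean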
Target sequence (Q9GZV3 whole entry, looked up): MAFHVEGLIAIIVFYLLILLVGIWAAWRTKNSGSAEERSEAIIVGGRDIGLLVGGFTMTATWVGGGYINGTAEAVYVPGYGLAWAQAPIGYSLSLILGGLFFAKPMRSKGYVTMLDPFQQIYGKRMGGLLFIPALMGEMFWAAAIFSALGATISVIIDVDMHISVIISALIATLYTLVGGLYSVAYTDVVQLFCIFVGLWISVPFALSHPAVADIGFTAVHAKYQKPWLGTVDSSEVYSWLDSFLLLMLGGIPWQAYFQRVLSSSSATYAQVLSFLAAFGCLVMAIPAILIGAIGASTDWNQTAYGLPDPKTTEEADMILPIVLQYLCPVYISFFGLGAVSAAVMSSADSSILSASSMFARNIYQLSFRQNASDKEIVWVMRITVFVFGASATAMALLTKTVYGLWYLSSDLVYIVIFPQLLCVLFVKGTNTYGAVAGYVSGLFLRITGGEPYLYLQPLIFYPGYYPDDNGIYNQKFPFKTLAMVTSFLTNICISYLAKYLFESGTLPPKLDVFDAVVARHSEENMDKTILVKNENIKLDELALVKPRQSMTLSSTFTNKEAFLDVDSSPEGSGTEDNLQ
CHT block: inhibits the human high affinity choline transporter. 0.86% of 310,000 active. B-score at 10 µM. Q9GZV3. CHT-expressing cells, membrane potential dye, choline response; stronger effect = lower value;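 active = B-score over 3 SD under the library average, and starting fluorescence ratio not unusually high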;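 note: choline stimulus applied at its EC90 after an EC20 pre-addition; B-score computed on integrated fluorescence ratio after choline addition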
ANO1 activ: activates or potentiates the mouse TMEM16A chloride channel; Q8BHY3; HEK293 TMEM16A/YFP-H148Q/I152L, iodide quench fluorescence; stronger effect = lower value; B-score at 10 µM; 0.3% of 340,000 active; AID 623877;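 active = fluorescence-ratio B-score plate-corrected deviation score at least 3 library SD below zero, with starting fluorescence score within 5 deviations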;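 note: channel opened by trigger with iodide after compound preincubation; score built on the fluorescence ratio of max minus min over baseline; more negative score means more quench and so TMEM16A activation or potentiation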
CHT act confirm: confirmation of human choline transporter (CHT) activators | shares compounds with CHT allo act | CHT-expressing cells, membrane potential dye fluorescence (FDSS); % of choline EC20–EC90 response window; HEK293 expressing CHT LV-AA mutant; choline added at its EC20 | activation, % at 10 µM | 91% of 2,500 active | AID 504833;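 active = primary screen active, with duplicate mean activation above negative control mean plus 3 SD, cut at about 11% in these data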
HEK293 MP dye: activity in parental HEK293 cells lacking CHT | shares compounds with CHT allo act | AID 623908 | membrane potential dye fluorescence (FDSS); measured after EC20 choline addition | ratio readout change at 10 µM, hits read low | 62% of 2,500 active;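 active = duplicate-averaged ratio beyond 3 SD from buffer wells, up or down, though filed actives are nearly all decreases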
Large screens that a line does not name were inactive (follow-up assays come after a bar, where shown). An excerpt weighted towards active compounds, which were near 2.4% of everything screened.

CCCCOc1ccc(S(N)(=O)=O)cc1	none
Cc1ccccc1OCc1n(CC(=O)OC2CC(C)CCC2C(C)C)c2ccccc2[n+]1C (stereo unspecified)	TMEM16A inh 100 | CHT act confirm 13.7 | HEK293 MP dye inactive
COc1ccc(S(=O)(=O)Nc2nc3ccccc3nc2Nc2ccc3c(c2)OCO3)cc1	none (no result: ANO1 activ)
CCCCN(CCCC)CC(O)COc1ccccc1C(=O)Nc1ccccc1 (stereo unspecified)	CHT allo act 7.1 | CHT act confirm inactive | HEK293 MP dye inactive
COCc1cc(C)nc(SCC[N+](C)(C)CC(=O)Nc2ccccc2)c1C#N	none | CHT act confirm 37 | HEK293 MP dye -28
O=S(=O)(c1ccc2ccccc2c1)N(CC1CO1)c1ccccc1 (stereo unspecified)	none
Cc1ccc(NC(=O)c2ccc(C)cc2)cc1	none
O=C(Cn1c(NCCCO)nc2ccccc21)c1ccc(Cl)cc1	none
N=c1c2c(n(Cc3ccc(F)cc3)c3c1CCC3)CCC2	CHT allo act 7.09 | CHT act confirm 48.6 | HEK293 MP dye -50.5
Nc1scn[n+]1Cc1cccc2cccnc12	none
Cc1ccc(-c2nn(CC(=O)Nc3cccnc3)c(=O)c3ccccc23)cc1	none
CC(=O)c1c(C)[nH]c(C(=O)OCc2ccc([N+](=O)[O-])cc2)c1C	none
CCC(C)N1CCC2(CC1)N=c1c(c3c4c5c(C)c(O)c3c(O)c1=NC(=O)C(C)=CC=C[C@H](C)[C@H](O)[C@@H](C)[C@@H](O)[C@@H](C)[C@H](OC(C)=O)[C@H](C)[C@@H](OC)C=CO[C@@](C)(O5)C4=O)N2 (stereo partly specified)	none | CHT act confirm 22 | HEK293 MP dye -42
Cc1ccc(Nc2nc(C(=O)N3CCC(C(=O)N4CCN(C)CC4)CC3)cs2)cc1	none
CCCC[n+]1ccn(-c2nc3c([N+](=O)[O-])cccc3n2C)c1	none | CHT act confirm 67 | HEK293 MP dye -55
O=C(NCC(c1ccco1)N1CCc2ccccc21)c1cccc([N+](=O)[O-])c1 (stereo unspecified)	none | CHT act confirm 23.3 | HEK293 MP dye inactive
CCOC(=O)CNC(=O)N1CCCC(N(C)CCc2ccccc2)C1 (stereo unspecified)	none
O=S(=O)(c1ccc2c(c1)C(O)c1ccccc1CC2)C(F)(F)F (stereo unspecified)	none (no result: TMEM16A inh, CHT allo act, CHT block)
CN(C1CCCCC1)S(=O)(=O)c1ccc2c(c1)c(=O)c(C(=O)NCCN1CCCC1)cn2C	none | CHT act confirm 40.1 | HEK293 MP dye -36.8
O=C(Cc1cccs1)N(Cc1ccco1)C1(C(=O)NC2CCCCC2)CCCCC1	none | CHT act confirm 55 | HEK293 MP dye inactive
CC(=O)N/N=C/c1cc(C(C)(C)C)cc(/C=N/NC(C)=O)c1O	CHT allo act 8.42 | CHT act confirm 63.9 | HEK293 MP dye -50.2
CCOC(=O)C[n+]1ccc2c([nH]c3ccccc32)c1C	none | CHT act confirm 49.5 | HEK293 MP dye -40.6
O=C1c2cnc3nc(SCc4ccc(Cl)cc4)nn3c2CC2c3ccccc3CCN12 (stereo unspecified)	CHT allo act 6.95 | CHT act confirm inactive | HEK293 MP dye inactive
Cc1ccc(C(=O)NCC(=O)OC(C)C(=O)Nc2ccc(N(C)C)cc2)s1 (stereo unspecified)	none
Cc1sc2cc(-c3cccc([N+](=O)[O-])c3)c(-c3cccc([N+](=O)[O-])c3)c[n+]2c1C	CHT allo act 8.37 | CHT act confirm 56.1 | HEK293 MP dye -88.4
CCN(CC)CCCNC(=O)c1cn(C)c2ccc(S(=O)(=O)N(C)C)cc2c1=O	CHT allo act 6.37 | CHT act confirm 54.8 | HEK293 MP dye -35.1
CCOc1ccc(C2C(C#N)=C(N)N(N(C)C)C3=C2C(=O)CC(C)(C)C3)cc1 (stereo unspecified)	none
CN1CCN(c2nc(N3CCN(CCO)CC3)nc3ccccc23)CC1	CHT allo act 11 | CHT act confirm 37 | HEK293 MP dye -102
CCOC(=O)C1C(=O)C=C(c2ccc(C)cc2)CC1c1cccc([N+](=O)[O-])c1 (stereo unspecified)	none
O=S(=O)(c1ccccc1)N1CCN=C1SCc1ccc(Cl)c(Cl)c1	none
CCN(CC(=O)Nc1ccc(NC(C)=O)cc1)C(=O)c1ccc(C(=O)c2ccccc2)cc1	none (no result: TMEM16A inh, CHT allo act, CHT block)
COc1ccc(CCN(Cc2cc3cc(C)c(C)cc3nc2Cl)C(=O)C2CC2)cc1	CHT allo act 9.18 | CHT act confirm inactive | HEK293 MP dye inactive
O=C1c2cccc3cccc(c23)C(=O)N1CCN1CCN(CC(O)COc2ccccc2)CC1 (stereo unspecified)	none | CHT act confirm inactive | HEK293 MP dye inactive
CCN(CC)S(=O)(=O)c1ccc(=O)n(CC(=O)N2Cc3ccccc3CC2C(N)=O)c1 (stereo unspecified)	none (no result: TMEM16A inh, CHT allo act, CHT block)
CCOC(=O)c1c(/N=C/c2cc(OC)cc([N+](=O)[O-])c2O)sc(C)c1C	none
CCOC(=O)C1(CCOc2ccccc2)CCN(Cc2cccn2-c2ncccn2)CC1	CHT allo act 15 | CHT act confirm 38 | HEK293 MP dye inactive
CC(N)=Nc1ccc([N+](=O)[O-])cc1	none
Cc1cc(C[n+]2ccsc2N)c2ncccc2c1	none | CHT act confirm 43 | HEK293 MP dye -52
COc1ccc(-c2cn(-c3ccc(Cl)cc3)c3[n+]2CCCCC3)cc1	CHT allo act 7 | CHT act confirm 51 | HEK293 MP dye -21
CCOC1=NC(=C(c2ccccc2)c2ccccc2)OC1=O	none (no result: TMEM16A inh, CHT allo act, CHT block)
COCCCNS(=O)(=O)c1ccc(C)cc1	none
CCOC(=O)c1c[nH]c2c(C)cc(C)cc2c1=O	CHT allo act 8.1 | CHT act confirm 63 | HEK293 MP dye -37
O=c1c2c(n3cnnc3n1-c1ccccc1)-c1ccccc1CC21CCCCC1	none
COCc1cc(C)nc(SCC[N+](C)(C)CC(=O)c2ccc(Br)cc2)c1C#N	none
O=C(Nc1ccc2nccnc2c1)c1cnccn1	CHT allo act 7.5 | CHT act confirm 52.9 | HEK293 MP dye -58.3
COc1ccccc1NC(=O)Nc1nn(C)c2cccc(OC)c12	none
CN(C)Cc1ccc(-c2nc3cccc4c3n2CCNC4=O)cc1	none | CHT act confirm 51 | HEK293 MP dye -38
CCC(O)(CC)C(=O)N/N=C/c1cc(Br)cc(Br)c1O	none | CHT act confirm 14 | HEK293 MP dye inactive
N#C/C(=C(/O)COc1ccccc1)c1nc2ccccc2s1	none
CCC1=Nc2ccc(Br)cc2C(c2ccccc2)N1CC(=O)OC (stereo unspecified)	CHT allo act 11 | CHT act confirm 14 | HEK293 MP dye inactive
N#Cc1ccccc1S(=O)(=O)N1CCN(C(=O)Cc2coc3cc(O)ccc23)CC1	none (no result: TMEM16A inh, CHT allo act, CHT block)
CCN1CCN(c2nc3c(c(=O)[nH]c(=O)n3C)n2CCCc2ccccc2)CC1	none | CHT act confirm 32.8 | HEK293 MP dye -54
O=[N+]([O-])c1cc(Cl)cc(C2=NCCN2)c1	none | CHT act confirm 49 | HEK293 MP dye -55
